# Data as given in ChEMBL document CHEMBL4888484, “Replenishing the malaria drug discovery pipeline: Screening and hit evaluation of the MMV Hit Generation Library 1 (HGL1) against asexual blood stage Plasmodium falciparum ,using a nano luciferase reporter read-out” (2022).
# Screen size: about 150,000 compounds; about 540 (0.36%) showed an effect of 50% or more. Only a selection was taken, and strong results are over-represented in it overall.
# System: Plasmodium falciparum
# Experiment: Primary screen in NF54 nanoGlo assay, in single point, at 2uM, 72h; a lower Z score goes with more inhibition
# Type: functional, Erythrocyte
# Details: timepoint 72 hour
SMILES,% Inhibition,Z score
CCc1ccc(-c2cc3n(n2)C[C@@](C)(C(=O)NC2CCCCC2)N(c2cccc(C)c2C)C3=O)cc1,-2%,0.32
COc1ccc(Cn2c(C)c(C3=CCN(S(=O)(=O)c4cc(C)c(C)cc4C)CC3)c3ccccc32)cc1,0%,0.05
Cc1cc(C)cc(-n2c(=O)c3sccc3n(CC(=O)Nc3ccc(N(C)C)cc3)c2=O)c1,51%,1.43
NC(=O)c1ccc(NCCOc2cccc(Cl)c2Cl)nn1,-9%,1.2
O=C(Nc1cccc(S(=O)(=O)NC2=NCCC2)c1)c1cc(Cl)c2c(c1)OCCCO2,-11%,1.51
C[C@H](NCc1ccccc1CN1CCOCC1)C(=O)Nc1cccc2ccccc12,-7%,1.29
Cn1cnc2c(NCC(=O)N3CCN(c4ccccc4)CC3)ncnc21,-1%,0.15
COc1ncnc(OC)c1CNc1cnn(C)c1,35%,-0.52
CCCN1C(=O)c2ccccc2N2C(=O)CC[C@@]12C(=O)Nc1ccc(OC)cc1,88%,-16.69
Cc1ccc2nc(-c3cc4ccccc4o3)cn2c1,61%,-5.65
COc1cc(C2N[C@H](C(=O)O)Cc3c2[nH]c2ccccc32)ccc1OCc1ccccc1 (some centres not stated),-3%,0.42
Cc1ccc(C(=O)N2CCC3(CCc4nn(Cc5ccccc5)c(=O)n4CC3)CC2)s1,-7%,0.82
Cn1nnc(C(=O)N2CCC(c3ccccc3)(N3CCCC3)CC2)n1,7%,-1.29
CC1CC(N2CCCC(n3cnc4ccccc43)C2)CN1C (configuration not stated),-5%,0.43
c1ccc([C@@H]2CN(C3CC3)CC3(CCN(Cc4ccccn4)CC3)C2)cc1,-10%,1.74
CN1CCC(N(C)C(=O)c2ccccc2NC2CCCCC2)CC1,6%,-1.03
O=C(NCc1ccc(-n2cncn2)nc1)c1ccncc1,-19%,1.67
Cc1ccc(OCC(=O)Nc2noc(-c3ccc(F)cc3)n2)cc1,-8%,1.23
COc1ccc(-c2nc3c(c(N4CCC[C@@H]4C)n2)CCOCC3)cc1,-10%,0.99
CCCCc1ccc(NCc2c[nH]c3ccccc23)cc1,1%,-0.17
NC(=NCc1cccc2cccnc12)N1CCN(c2nccs2)CC1,57%,-10.38

SMILES,% Inhibition,Z score
CCc1nc2ccccc2c(C(=O)N2CCN(c3cc(OC)ncn3)CC2)c1C,-13%,1.69
COCC(=O)Nc1cc(C)nn1-c1nc2c(c(=O)[nH]1)CCC2,1%,-0.17
CCN(CC(=O)N1CCCNC(=O)[C@@H]1C)c1ccccc1,-10%,1.27
Cc1cccc(OCC(O)CNC2C3CCCOC3C2(C)C)c1 (configuration not stated),-10%,0.93
CC1CCN(Cn2c(=S)sc3ccccc32)CC1,-4%,0.63
Cc1cc(C)nc(NC[C@H]2CCCO2)n1,-5%,0.64
COc1ccc([C@@H](CC(=O)N2CCCC2)c2cn(Cc3ccccc3)c3ccccc23)cc1,-8%,0.98
CCn1cc(NC(=O)c2cc(C3CC3)nc3onc(-c4cnn(CC)c4C)c23)c(C)n1,8%,-1.2
CC1=C(C(=O)NCCC(F)(F)F)Cn2nnnc2N1C,0%,0.01
O=C(C[C@H](n1cccn1)C(F)(F)F)N1CCN(C2CC2)c2ccc(Cl)cc21,-2%,0.26
COc1ccc(N(Cc2c(C)noc2C)Cc2c(C)noc2C)cc1,-5%,0.44
Cc1noc(C(F)(F)F)c1C(=O)NCC1(C2(O)CCC2)CC1,-10%,1.69
C=CCOC1CCN(C(=O)CCN2CCOC2=O)CC1,-4%,0.57
Cc1ccc(NC(=O)c2c(C)nc3sc(C(=O)NCc4ccccc4)c(N)c3c2-c2cccnc2)c(C)c1,21%,-3.35
Cc1nc(C(=O)Nc2[nH]c(=O)ncc2F)c(-c2ccccc2)o1,80%,-7.61
O=C(Nc1cnc2c(c1)COCC2)c1cccc(OC(F)F)c1,-1%,0.19
CC(C)CC[C@@H](CCN1CCCC1)c1ccc(OC(C)C)cc1,2%,-0.36
O=C(NCCN1CCCC1)c1ccc2nc(-c3ccc(Cl)cc3)cn2c1,75%,-6.47
CC(C)(Oc1ccc(Cl)cc1)C(=O)Nc1c2c(nn1C(C)(C)C)CS(=O)(=O)C2,-14%,2.68
CC(COC1CCOC1)NC(=O)C1CCC(=O)C(C)C1 (configuration not stated),-1%,0.21
